Values joined by “and” are separate entries in the source; they are usually repeats but may differ in a detail not shown here. Equal entries are not always repeated. Records with an inconclusive call do not appear. Unmarked numbers belong to inactive results. Active and inactive are the calls of the source. Calls come from the whole dose curve; as a rule, active = well fitted curve in the direction sought with a large enough effect; inconclusive = small, poorly fitted or top-dose-only effect, or another doubt; inactive = no such curve, though single readings can be large; an effect the other way counts as inactive or inconclusive.
Experiments:
[1] = qHTS Assay for Identifying Gametocytocidal Compounds (AID 743244);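 note: actives lower the fluorescent signal which means gametocytes are killed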; conditions: P. falciparum 3D7 stage III-V gametocytes, alamarBlue, 72 h; max response: hits give low values
Outline: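 Late gametocytes (III–V), P. falciparum 3D7; 72 h drug, then 24 h alamarBlue; resazurin reduction read by fluorescence.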

[2] = P-glycoprotein substrates identified in KB-8-5-11 adenocarcinoma cell line, qHTS therapeutic library screen (AID 1346987); note: series mostly up to about 44 µM; nearly all actives have a fitted effect of over 65% in size
Outline: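 KB-8-5-11: colchicine-selected sub-line of KB-3-1 over-expressing P-gp; assay medium lacked colchicine. 72 h drug exposure at 37 degree C, CellTiter-Glo.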

[3] = qHTS assay for cell viability of HEK293 cells (AID 743288); conditions: ATP luminescence (CellTiter-Glo), 18 h, hits give low values; note: nearly all actives have a fitted effect of over 50% in size
Outline: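 Total intracellular ATP, measured with a luciferase-coupled reagent, indicates the number of viable HEK293 cells. Exposure to test chemicals lasts 18 h at 37 C in 1,536-well format at 2,000 cells/well.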

[4] = qHTS assay for cell viability of the p53RE-bla HCT-116 cell line (AID 743292); note: nearly all actives have a fitted effect of over 55% in size
Outline: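 Intracellular ATP of p53RE-bla HCT-116 cells measured by luciferase luminescence following 16 h compound incubation at 37 C; DMSO-only wells served as vehicle controls.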
% is set by controls: 0 for no effect and ±100 for the full control effect.

CO[C@@H]1[C@@H](O[C@@H]2O[C@H](C)[C@@H](O[C@H]3C[C@@](C)(O)[C@@H](OC(=O)CC(C)C)[C@H](C)O3)[C@H](N(C)C)[C@H]2O)[C@@H](CC=O)C[C@@H](C)[C@@H](O)/C=C/C=C/C[C@@H](C)OC(=O)C[C@H]1O
max response [1]: 4.51% and 4.66%

COc1cc2c(c(OC)c1OC)-c1c(cc3c(c1OC)OCO3)C[C@@H](C)[C@](C)(O)C2
max response [1]: 3.46% and 15.8% | Potency [2]: inactive

CCOc1ccc(N=C(C)Nc2ccc(OCC)cc2)cc1
max response [1]: -5.06%

COc1ccc(CCNCC(O)COc2cccc(C)c2)cc1OC (configuration not stated)
max response [1]: 11.3%

CCCCCCCC/C=C\CCCCCCCC(=O)OC[C@@H](O)[C@H]1OC[C@H](O)[C@H]1O
max response [1]: -9.22% | max response [3]: -9.48% | outcome [4]: inactive | Potency [2]: inactive

CC(=O)[C@@]1(O)CC[C@H]2[C@@H]3C=C(Cl)C4=CC(=O)CC[C@]4(C)[C@H]3CC[C@@]21C
max response [1]: -4.61%

NCCCNCCCCNC(=O)C(O)NC(=O)CCCCCCN=C(N)N (configuration not stated)
max response [1]: -11.8%

Nc1ncnc(Nc2ccc(Cl)cc2)n1
max response [1]: -12% | Potency [2]: inactive

O=C(O)CC(O)(CC(=O)O)C(=O)O
max response [1]: -12% | max response [3]: -6.07% and -4.96% and -7.26% | outcome [4]: inactive | Potency [2]: inactive

— PubChem BioAssay (NCATS)
